# What was measured:
# Test in all cases: PBM binding z-score (relative to random genomic background probes); higher = stronger binding; sequences stand for … in GC…GCGATTGACAGCGTAGAATGAAGG
# [1] = tested on: FXR:RXRa (NR concentration 270 nM, RXRa partner concentration 90 nM)
# Outline: (§1)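 Each nuclear receptor dimer, without ligand, was incubated for 1 h on custom Agilent 4×180K protein-binding microarrays. Binding was detected with antibodies against each partner (one per run), and scanned fluorescence was regression-normalized. The binding z-scores are referenced to random human genomic background probes.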
# [2] = tested on: LXRa:RXRa (NR concentration 270 nM, RXRa partner concentration 90 nM)
# Outline: as §1
# [3] = tested on: LXRa homodimer (NR concentration 270 nM)
# Outline: as §1
# [4] = tested on: LXRb:RXRa (NR concentration 270 nM, RXRa partner concentration 90 nM)
# Outline: as §1
# [5] = tested on: LXRb homodimer (NR concentration 270 nM)
# Outline: as §1
# [6] = tested on: PPARa:RXRa (NR concentration 270 nM, RXRa partner concentration 90 nM)
# Outline: as §1
# [7] = tested on: PPARg:RXRa (NR concentration 180 nM, RXRa partner concentration 90 nM)
# Outline: as §1
# [8] = tested on: PPARg:RXRa 270nM:90nM, anti-RXR (NR concentration 270 nM, RXRa partner concentration 90 nM)
# Outline: as §1
# [9] = tested on: PPARg:RXRa 30nM:10nM, anti-RXR (NR concentration 30 nM, RXRa partner concentration 10 nM)
# Outline: as §1
# [10] = tested on: PPARg:RXRa 90nM:30nM, anti-RXR (NR concentration 90 nM, RXRa partner concentration 30 nM)
# Outline: as §1
# [11] = tested on: PPARg:RXRa DBDmut IVT, anti-RXR (DBD mutation: RXRa K156A/R161A, NR concentration 270 nM, RXRa partner concentration 90 nM)
# Outline: as §1
# [12] = tested on: PPARg:RXRa IVT, anti-PPARg (NR concentration 270 nM, RXRa partner concentration 90 nM)
# Outline: as §1
# [13] = tested on: PPARg DBDmut:RXRa IVT, anti-PPARg (DBD mutation: PPARg1 K132A/R137A, NR concentration 270 nM, RXRa partner concentration 90 nM)
# Outline: as §1
# [14] = tested on: PPARg DBDmut IVT, anti-PPARg (DBD mutation: PPARg1 K132A/R137A, NR concentration 270 nM)
# Outline: as §1
# [15] = tested on: PPARg homodimer (NR concentration 180 nM)
# Outline: as §1
# [16] = tested on: PXR:RXRa (NR concentration 270 nM, RXRa partner concentration 90 nM)
# Outline: as §1
# [17] = tested on: PXR homodimer (NR concentration 270 nM)
# Outline: as §1
# [18] = tested on: RARa:RXR (NR concentration 270 nM, RXRa partner concentration 90 nM)
# Outline: as §1
# [19] = tested on: RARa homodimer (NR concentration 270 nM)
# Outline: as §1
# [20] = tested on: RARb:RXRa (NR concentration 270 nM, RXRa partner concentration 90 nM)
# Outline: as §1
Sequence,PBM binding z-score [1],PBM binding z-score [2],PBM binding z-score [3],PBM binding z-score [4],PBM binding z-score [5],PBM binding z-score [6],PBM binding z-score [7],PBM binding z-score [8],PBM binding z-score [9],PBM binding z-score [10],PBM binding z-score [11],PBM binding z-score [12],PBM binding z-score [13],PBM binding z-score [14],PBM binding z-score [15],PBM binding z-score [16],PBM binding z-score [17],PBM binding z-score [18],PBM binding z-score [19],PBM binding z-score [20]
ATCTCTAGGTAAAGTTCTGTGAAAGATCGATAGA,0.326,0.57,0.294,0.0682,0.741,0.12,0.24,0.886,0.571,0.677,2.44,1.61,1.11,1.68,1.26,0.0126,0.619,0.484,0.939,0.419
CCGACTGGGGCGAAGGTTACCATACTCAGTACGA,-0.11,-0.108,-0.381,0.654,-1.24,3.09,7.04,7.02,5.36,6.85,1.13,2.83,-0.805,-0.462,0.137,0.261,-0.624,0.961,-0.33,0.726
TCAGACAAGTGAAGGTAACTCAGGTACGCAGTCG,0.55,1.36,-0.177,0.561,-0.499,0.902,0.548,2.26,3.99,2.94,2.07,0.111,0.0158,-0.174,-0.105,0.509,-0.105,0.807,-0.0772,0.197
GATGCAGGGTCAGCTAGAGGCCAGAGTATGGAAA,4.25,2.59,-0.565,2.29,-0.68,4.37,2.67,2.66,0.448,1.74,0.505,1.63,-0.437,-1.46,2.73,3.3,-0.237,4.56,0.285,4.1
CCTACTGGGCCATCAGGTCTTTGATATCAACGTT,-0.207,-0.321,-0.21,-0.159,-0.568,0.508,0.773,1.66,0.0943,1.01,4.27,4.11,-0.465,-0.285,0.396,-0.399,-0.181,-0.151,-0.266,0.423
CTAACTAGGTCAGAACAGGACAGTGAAGGATGAT,1.45,0.974,0.159,0.586,-0.0139,3.16,6.17,4.91,2.43,4.19,7.81,7.46,1.78,0.779,1.28,0.958,0.15,0.805,0.43,2.94
CCTAATTGGTCAAGGTCACACACGCTATAGGTAC,4.21,4.15,2.33,4.22,1.18,4.36,3.13,3.45,1.13,2.69,2.69,3.49,1.13,1.42,3.47,4.32,1.9,4.28,2.79,4.22
CCTTACGGGTCACTGAAAGGTTATAGCATTTGGA,5.83,4.87,0.976,4.17,0.221,5.59,5.13,5.03,2.12,3.38,2.95,4.1,1,1.09,3.7,5.03,0.223,6.33,0.617,4.51
ATCTCTAGGTAAAGATAGCTCAGTGAATGCAAAT,-0.126,-0.286,-0.237,-0.258,0.316,-0.203,0.422,0.32,0.153,0.317,1.84,1.53,1.58,0.349,0.00125,-0.537,-0.0577,-0.292,0.787,-0.195
TAGACAGGGTCAAAGGCCAGAGTACGAATGTCGA,7.27,4.51,-0.0175,3.89,0.611,5.99,7.49,6.93,4.3,6.42,0.674,3.81,1.39,0.376,1.55,4.13,0.121,5.65,0.0319,4.28
CCTACTGGGCCATCAGGTCAGTGATATCAACGTT,0.148,0.0376,0.047,0.311,-0.379,1.91,2.01,2.42,0.364,1.92,4.12,4.95,-0.457,0.096,0.501,0.376,-0.631,0.801,-0.59,1.77
CCGACTGGGGCAAGGTTACTATAACGCACAGCCA,0.258,1.52,-0.118,0.79,-0.963,1.59,3.02,2.98,1.03,2.21,2.98,3.39,0.184,-0.443,0.157,0.274,-0.27,0.867,-0.248,1.38
GTACCAAGGTGAATAGGTCGTTCATGAGTAGGCG,0.8,1.02,0.137,0.601,-0.594,2.17,1.4,1.69,0.0443,0.958,1.96,2.71,0.421,-1.06,0.765,0.908,-0.0414,1.62,-0.236,2.12
TCTTTTAGTTGAAGGGCAACCGACGAGTCCGTTT,0.645,1.13,0.171,1,1.62,1.16,-0.118,2.13,3.65,2.71,2.2,0.777,2.36,1.84,0.00638,0.764,0.475,0.383,0.199,1.65

# Reference: the supplement of paper PMC6555819
